Assay outcomes as filed in PubChem.
rCAG RNA binder: binders of r(CAG) RNA repeats, primary screen, biochemical, fluorescence; inhibition, % at 3 µM; hit rate 1.3% among 370,000; r(CAG) RNA repeat, TO-PRO-1 dye displacement fluorescence;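 active means inhibition above the plate cutoff, the mean of all test compounds on that plate plus 3 SD, cut at about 35% in these data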;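 further: 0% = DMSO alone and 100% = 100 µM mitoxantrone as full dye displacement; higher means more dye released from RNA so lower well fluorescence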
TLR9-MyD88 inh: inhibitors of TLR9-MyD88 association in cells, primary screen, cell-based, CHO, BLA complementation, fluorescence; Toll-like receptor 9 (Homo sapiens) + Myeloid differentiation primary response protein …; CCF4 FRET ratio; inhibition, % at 4.98 µM; hit rate 0.21% among 340,000;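 active means inhibition above the mean over all tested compounds plus 3 SD, cut at about 21% in these data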;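 further: 0% = DMSO only wells and 100% = clavulanate BLA inhibitor control wells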
TLR4 MyD88 comp: inhibitors of TLR4-MyD88 association in cells, primary screen, cell-based, HeLa CL3-4, BLA complementation, FRET ratio | Toll-like receptor 4 (Homo sapiens) + Myeloid differentiation primary response protein … | HeLa CL3-4 TLR4/MyD88 BLA complementation | inhibition, % at 8.4 µM | hit rate 0.18% among 200,000 | AID 861, 2007; in the data active means inhibition above about 25%;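 further: 0% = vehicle and 100% = reference inhibitor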
NOD2-RIPK2 inh: NOD2-RIPK2 binding disruptors in cells, primary screen, fluorescence, CHO cells, BLA complementation. CCF4 ratio. inhibition, % at 4.98 µM. hit rate 0.38% among 360,000. Receptor-interacting serine/threonine-protein kinase 2 (Homo sapiens), O43353; in the data active means inhibition above about 21%;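 further: 0% = vehicle only and 100% = reference blocker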
PRMT1 inh: PRMT1 methyltransferase inhibitors, primary screen, biochemical, fluorescence polarization. Protein arginine N-methyltransferase 1 (Homo sapiens), Q99873. recombinant PRMT1, activity-based probe fluorescence polarization. inhibition, % at 2.79 µM. hit rate 1.3% among 370,000. AID 652257, 2013;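 active means inhibition above about 21% made by adding two undisclosed values, limit read from the data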
ABHD5-PLIN5 inh: ABHD5-PLIN5 interaction inhibitors, primary screen, cell lysate, split luciferase complementation, luminescence; Perilipin-5 (Homo sapiens) + 1-acylglycerol-3-phosphate O-acyltransferase ABHD5 (Homo …; Split G. princeps luciferase complementation, 4 h; inhibition, % at 4 µM; hit rate 0.78% among 360,000;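 active means inhibition above the mean inhibition across every tested compound plus 3 SD, cut at about 22% in these data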;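 further: 0% = DMSO only wells and the 100% control is not disclosed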
Target sequence (Q00G26 whole entry, looked up): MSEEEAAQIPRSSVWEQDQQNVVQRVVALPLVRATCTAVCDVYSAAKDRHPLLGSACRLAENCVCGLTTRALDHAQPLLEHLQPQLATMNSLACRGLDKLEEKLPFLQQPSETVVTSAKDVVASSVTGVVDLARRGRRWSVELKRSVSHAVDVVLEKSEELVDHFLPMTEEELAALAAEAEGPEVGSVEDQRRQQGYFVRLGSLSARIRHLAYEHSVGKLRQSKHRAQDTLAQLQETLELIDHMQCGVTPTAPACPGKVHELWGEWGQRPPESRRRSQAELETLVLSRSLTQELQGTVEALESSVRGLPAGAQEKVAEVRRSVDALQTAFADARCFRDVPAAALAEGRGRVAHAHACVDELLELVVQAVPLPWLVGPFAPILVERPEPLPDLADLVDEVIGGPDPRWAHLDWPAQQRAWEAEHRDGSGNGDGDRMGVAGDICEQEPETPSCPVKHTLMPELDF
Target sequence (Q8WTS1 whole entry, looked up): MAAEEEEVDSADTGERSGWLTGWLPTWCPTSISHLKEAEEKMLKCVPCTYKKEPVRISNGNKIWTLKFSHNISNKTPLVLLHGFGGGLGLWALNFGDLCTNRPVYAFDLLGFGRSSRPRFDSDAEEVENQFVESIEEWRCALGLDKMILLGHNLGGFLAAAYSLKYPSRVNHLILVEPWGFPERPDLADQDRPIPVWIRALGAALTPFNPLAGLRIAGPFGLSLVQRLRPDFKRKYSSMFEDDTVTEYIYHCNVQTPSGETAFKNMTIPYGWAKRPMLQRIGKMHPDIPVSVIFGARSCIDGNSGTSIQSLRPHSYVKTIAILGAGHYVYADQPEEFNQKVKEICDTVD
ABHD5-PLIN5 conf: ABHD5-PLIN5 interaction inhibitors, confirmation, biochemical, luminescence | shares compounds with ABHD5-PLIN5 inh | inhibition, % at 4 µM | hit rate 67% among 2,200 | AID 651612, 2012; in the data active means inhibition above about 23%;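 further: 0% = DMSO vehicle wells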
HNF4 counter: HNF4 dimerization inhibitors, counter-screen for ABHD5-PLIN5 interaction inhibitor project, biochemical, split-luciferase complementation, luminescence. shares compounds with ABHD5-PLIN5 inh. inhibition, % at 4 µM. hit rate 77% among 2,200. AID 651674, 2012;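 active means mean inhibition across replicate wells exceeding the computed hit threshold, cut at about 13% in these data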;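 further: light from luciferase halves that rejoin when HNF4 fusion proteins dimerize; 0% = DMSO only wells and the 100% control is not given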
NOD2 RIPK2 conf: NOD2-RIPK2 binding disruptors, retest, confirmation, fluorescence, CHO cells, BLA complementation, triplicate. shares compounds with NOD2-RIPK2 inh. CCF4 FRET. inhibition, % at 4.98 µM. hit rate 70% among 1,200. AID 624370, 2012;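 active means mean inhibition across replicates above a set limit taken from the earlier primary screen, cut at about 21% in these data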;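 further: 0% = DMSO-only wells and the high end = clavulanate BLA-blocked wells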
BLA counter: counter-screen for NOD2-RIPK2 interaction inhibitors: BLA reporter; CHO BLA reporter, CCF4 FRET ratio, counterscreen; AID 624371; hit rate 57% among 1,200; shares compounds with NOD2-RIPK2 inh; inhibition, % at 4.98 µM;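 active means mean inhibition above the low-control mean inhibition plus three low-control SD, cut at about 11% in these data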;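 further: 0% = DMSO only wells and 100% = clavulanate high control wells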
* hit, by the source's call; . = no result given. Only some compounds are listed: those with a hit (about 3.3% of all), similar ones and a draw of the others.

SMILES	rCAG RNA binder	TLR9-MyD88 inh	TLR4 MyD88 comp	NOD2-RIPK2 inh	PRMT1 inh	ABHD5-PLIN5 inh	ABHD5-PLIN5 conf	HNF4 counter	NOD2 RIPK2 conf	BLA counter
C=C1[C@@H](C)C2[C@H](Cc3ccccc3)NC(=O)[C@]23[C@H](OC(C)=O)/C=C/[C@@](C)(O)C(=O)[C@@H](C)C/C=C/[C@H]3[C@@H]1O (some centres undefined)	-1.2	.	.	.	-6.4	.	.	.	.	.
CCOC(=O)[C@]12Cc3ccc(C)cc3[C@H]1N(C1CCCCC1)C(=O)c1cc(OC)ccc12	2.7	.	.	57.9*	0.5	43.1*	41.1*	46.3*	63.1*	0.5
CCOC(=O)[C@]12Cc3ccccc3[C@H]1N(C(C)C)C(=O)c1ccccc12	1.6	.	.	-6.1	-3.0	5.2	.	.	.	.
COC(=O)C1=C[C@H]([C@@H](C)[C@H](OC)c2ccccc2Br)[C@@H]2[C@H]1c1ccccc1N2C	6.2	.	.	.	-2.7	.	.	.	.	.
CC(C)CCP(=O)(O)O	2.1	.	.	.	-1.0	.	.	.	.	.
COc1ccc(C(=O)CN2CCOCC2)cc1F	-0.2	2.2	-8.1	6.7	0.2	30.7*	-2.6	9.4	.	.
COc1cc2c(cc1/C=C/[N+](=O)[O-])OCO2	3.3	-4.9	12.9	40.1*	10.7	65.9*	96.2*	101.2*	64.6*	-5.1
CC(C)(C)NC(=O)C1CN=C(c2ccccc2)c2cc(Cl)ccc2N1C(=O)C1CCC1 (centres undefined)	3.1	.	.	.	-2.3	.	.	.	.	.
O=C1NC(=O)N(c2ccccc2)C(=O)/C1=C/C=C/c1ccco1	12.4	8.0	.	0.3	15.2	21.6	.	.	.	.
CC(C)OC(=O)C1C(c2ccc(I)cc2)CC2CCC1N2C (centres undefined)	6.3	.	.	.	-4.3	.	.	.	.	.
C[C@H](NC(=O)OCc1ccccc1)C(=O)NC(Cc1ccccc1)P(=O)(Oc1ccccc1)Oc1ccccc1 (some centres undefined)	4.2	.	.	.	-0.8	.	.	.	.	.
CCOC(=O)[C@]12Cc3cc(Cl)ccc3[C@H]1N(C)C(=O)c1cc(OC)ccc12	0.3	.	.	0.6	5.1	11.3	.	.	.	.
COc1ccc(OC)c(N2C(=O)CC(=O)NC2=O)c1	3.8	-1.5	.	-2.4	-0.3	30.1*	5.2	20.6*	.	.
Cc1c(P(=S)(c2ccccc2)c2ccccc2)c2ccccc2n1C	.	.	.	.	5.8	.	.	.	.	.
CCOC(=O)[C@]12Cc3cc(C)ccc3[C@H]1N(CCC(=O)OC)C(=O)c1ccccc12	0.7	.	.	2.4	-4.5	13.6	.	.	.	.
COC(=O)C1=C(C(=O)OC)SC2(S1)C(C(=O)OC)=C(C(=O)OC)Sc1c2ssc1=O	10.9	2.4	.	75.1*	105.1*	90.7*	101.8*	111.7*	75.5*	3.7
Cc1ccc(N2C(=O)NC(=O)/C(=C\C=C\c3ccco3)C2=O)cc1	28.2	2.2	.	-5.5	20.3	24.6*	94.7*	72.9*	.	.
CC1CCC(C(C)C)C(OC(=O)Cn2c(COc3ccccc3)[n+](C)c3ccccc32)C1 (centres undefined)	10.4	3.0	.	-10.1	4.6	28.6*	12.0	7.7	.	.
CCOC(=O)[C@]12Cc3ccc(C)cc3[C@H]1N(C1CCCCC1)C(=O)c1ccccc12	2.2	.	.	52.4*	0.1	39.8*	29.8*	21.1*	54.0*	1.4
CCOC(=O)[C@]12Cc3c(cc(OC)c(OC)c3OC)[C@H]1N(C1CCCCC1)C(=O)c1ccccc12	-0.6	.	.	28.3*	0.8	39.4*	19.6	32.2*	71.0*	1.7
Cc1ccccc1C(=O)NCCN1CCC2(CC1)C(=O)NCN2c1ccccc1	1.4	.	.	.	5.8	.	.	.	.	.
COc1cccc(-c2ccc3c(c2)C2c4cnnn4-c4ccccc4C(=O)N2CC3)c1 (centres undefined)	3.9	.	.	.	-0.9	.	.	.	.	.
CCOC(=O)[C@]12Cc3cc(Cl)ccc3[C@H]1N(C1CCCCC1)C(=O)c1cc(OC)ccc12	5.5	.	.	69.9*	-2.4	60.9*	39.2*	58.1*	66.2*	7.0
CCOC(=O)[C@]12Cc3cc(C)ccc3[C@H]1N(C1CCCCC1)C(=O)c1ccccc12	3.6	.	.	56.4*	-1.4	48.2*	20.9	39.2*	66.3*	0.1
O=C1CC(=O)N(c2ccccc2)C(=O)N1	3.2	-2.0	.	-3.8	1.0	29.0*	5.2	23.9*	.	.
Cc1ccc(N2C(=O)CC(=O)NC2=O)cc1	2.2	-0.4	5.1	1.1	4.0	20.6	.	.	.	.
